Sampled rows, rich in hits. Any-hit rate of the full collection: about 0.55%.
LDHA inh = LDHA (human) enzyme inhibition | P00338 | purified LDHA, NADH/diaphorase-resazurin fluorescence; stronger effect = lower value | activity change, % (values are at about 110 or 230 µM) | actives 0.15% (n = 480,000) | AID 1347041; in the data active means activity change below about -30%; inconclusive means mostly about -25% to -30%
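Resorufin fluorescence (ex540/em590), read at 0 and 20 min after diaphorase/resazurin addition, reports the NADH left after a 5 min room-temperature reaction of 2 nM human LDH5 with 0.06 mM NADH and 0.2 mM pyruvate.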
pAkt inh = blocks phosphorylation of Akt; Neuro2A IGF-stimulated pAkt S473 HTRF, 20 min; stronger effect = lower value; activity change, % for hits at 50 µM; actives 0.32% (n = 360,000); AID 651550; in the data active means activity change below about -80%; inconclusive means mostly about -51% to -80%
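Neuro2A cells in DMEM with 0.5% FBS, overnight at 37 deg C, given compound at single 50 µM final, then IGF (6 nM final) for 20 min at 37 deg C. Lysed; phospho-Akt Ser473 by HTRF after 24 h, 665/615 ratio.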
TSHR antag = human thyrotropin receptor antagonism; activity change, negative = inhibition, % at 11.5 µM; actives 0.2% (n = 330,000); P16473; TSHR-expressing cells, TSH-stimulated cAMP HTRF, 2 h; stronger effect = lower value;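 active means activity change below a set negative limit, meaning inhibition stronger than a set level, cut at about -70% in these data; inconclusive means activity change between two set negative limits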
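Read-out is FRET at 665 nm (cryptate excitation 337 nm) from a cryptate-tagged anti-cAMP antibody, competed by cell cAMP against cAMP-d2. Compounds are tested on freshly harvested TSHR cells challenged with 4nM TSH (EC80) for 2 hours at 37 deg C.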
RGS4 inh = inhibitors of human regulator of G protein signaling 4 | Potency, µM (doses to about 114 µM), most hits filed as inhibitors | P49798 | AID 504845 | actives 0.039% (n = 390,000) | Transcreener GDP fluorescence polarization, RGS4-accelerated GTP hydrolysis; further: nearly all actives have a fitted effect of over 75% in size
Target sequence (P49798 whole entry, looked up): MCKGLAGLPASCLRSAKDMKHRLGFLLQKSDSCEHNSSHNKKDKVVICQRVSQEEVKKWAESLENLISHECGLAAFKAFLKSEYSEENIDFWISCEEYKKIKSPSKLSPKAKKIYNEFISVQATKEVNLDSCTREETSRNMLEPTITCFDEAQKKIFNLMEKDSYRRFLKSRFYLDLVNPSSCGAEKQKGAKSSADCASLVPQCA
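MLSMR compounds (23 nl, pin-transferred) preincubated 10 min at room temperature with a 500nM (2x) first reagent, then RGS4 at 900nM (2x) plus Transcreener GDP mix added; fluorescence polarization (620/688 nm) read before and after 90 min at 30 °C.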
TCR activator = activators of T cell receptors | primary human leukocytes, anti-CD3, IL-2 HTRF, 48 h | Potency, µM (series often up to 9.22 µM), usual class: activators | 330,000 tested, under 10 active | AID 504894
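Human primary leukocytes + a-CD3 beads + cpd, 48 hr; IL-2 in supernatant by HTRF (ex 320nm / em 665nm). No co-stimulatory signal supplied.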
Glioma ERSR ind = inducers of ER stress response in human glioma cells | U87-MG GRP78 promoter luciferase reporter, 16 h | Potency, µM, actives largely listed as activators | actives 0.02% (n = 420,000); further: series mostly up to about 76 µM; nearly all actives have a fitted effect of over 35% in size
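ERSR induction read as luciferase luminescence (Bright-Glo, 10 min at room temperature) in stably transfected human U87-MG glioma cells exposed to compounds for 16 h, using GRP78 as sensor.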
Hits are given with their value; – = inactive; ? = inconclusive; · = no result shown. Unless noted, the call rests on the fitted dose curve; in most records, active means well fitted curve in the direction sought with a large enough effect; inconclusive means small, poorly fitted or top-dose-only effect, or another doubt; inactive means no such curve, though single readings can be large; an effect the other way counts as inactive or inconclusive.

SMILES | LDHA inh | pAkt inh | TSHR antag | RGS4 inh | TCR activator | Glioma ERSR ind
CCN1C(=O)NC(=O)/C(=C\c2ccc(N3CCOCC3)cc2OC)C1=O | · | · | – | · | · | ·
CN1C(=O)/C(=C\c2ccc(Br)s2)C(=O)NC1=S | – | – | – | – | – | –
O=C1NC(=O)N(Cc2cccs2)C(=O)/C1=C/c1ccc(N2CCOCC2)cc1 | -46 | – | – | ? | · | –
O=[N+]([O-])/C=C/c1c[nH]c2ccccc12 | – | · | · | · | · | ·
O=C1NC(=S)NC(=O)C1=Cc1ccc(Br)s1 | -38 | – | – | ? | · | –
O=C(Nc1cc[c]([Sb](=[O])([OH])[OH])cc1)c1ccccc1 | ? | · | · | · | · | –
CCOc1ccccc1N1C(=O)NC(=O)/C(=C/c2ccc3c4c(cccc24)CC3)C1=O | -72 | – | – | ? | – | ?
Brc1c(NC2=NCCN2)ccc2nccnc12 | – | · | – | 19µM | · | –
CC1(C(=O)O)CCCC2(C)c3cc(O)ccc3CCC12 (configuration not stated) | – | – | · | – | – | –
C[C@]1(C(=O)O)CCC[C@]2(C)c3cc(O)ccc3CC[C@@H]12 | · | · | · | 1.1µM | · | –
CC12CC[C@H]3[C@@H](CCC4(O)CC(O[N+](=O)[O-])CCC34CO[N+](=O)[O-])C1(O)CCC2C1=CC(=O)OC1 (some centres not stated) | – | · | · | · | · | ·
CCN1C(=O)C(O)(C(F)(F)F)c2cc(C(O)(C(=O)OC)C(F)(F)F)ccc21 (configuration not stated) | – | · | · | · | · | ·
CCOP(=O)(OCC)C(CC)N1CCOCC1 (configuration not stated) | – | -118% | – | – | – | –

Bioassay records: PubChem, National Center for Advancing Translational Sciences (NCATS)
